Composite z-score and z-score data for five molecules are collected here from PubChem BioAssay.

Experiment [1] is described as follows: compounds binding Alexa647 anti-His antibody – biochemical, small-molecule microarray, 635 nm fluorescence, artefact control for SMM control protein annotation, primary screen (AID 1128).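 Note: score merges feature fluorescence with signal-to-noise for each printed compound spot.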 To be noted: higher = more signal.
Experiment [2] concerns Human papillomavirus type 1a E7 protein (residues 1-88). In words: HPV1a E7 small-molecule binders, primary screen, biochemical, small-molecule microarray, residues 1-88, 635 nm (AID 1129). Conditions: small-molecule microarray binding, fluorescence 635 nm; higher = more signal.
For experiment [3], the target named is Focal adhesion kinase 1 (Homo sapiens) (UniProt Q05397). In words: PTK2 protein binding on printed compound slides – biochemical, small-molecule microarray, 635/667 nm fluorescence, BSA, DTT, primary screen (AID 1130).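 Note: composite of spot emission at 667 nm and signal to noise over triplicate slides.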 To be noted: 635 nm fluorescence, higher = more signal.
In experiment [4] the test system is Fibrinogen (Alexa647-labelled). Kind of experiment: Alexa647-fibrinogen binding to printed small molecules – biochemical, small-molecule microarray, 635/667 nm fluorescence, artefact control for SMM control-protein annotation, profiling panel (AID 1131).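 Note: z-score merges 667 nm fluorescence with per-spot signal-to-noise over triplicate slides.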 To be noted: fibrinogen-A647 binding fluorescence, higher = more signal.
In experiment [5] the target is Follistatin (Homo sapiens) (UniProt P19883). In words: FST protein binding to printed compounds – biochemical, small-molecule microarray, 635/667 nm fluorescence, primary screen (AID 1132). Conditions: 635 nm fluorescence, higher = more signal.
Experiment [6] has as its target Fibroblast growth factor 2 (Homo sapiens) (UniProt P09038). In words: basic fibroblast growth factor binding to printed compounds – biochemical, small-molecule microarray, 635/667 nm fluorescence, primary screen (AID 1133). Conditions: FGF2, fluorescence 635/667, higher = more signal.
Experiment [7] in a line: JC-1 mitochondrial potential readout, lung cancer cells – cell-based, A549, JC-1 fluorescence, basal, 24 h, 100 nL, profiling panel (AID 1138).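 Note: A549 lung adenocarcinoma cells under basal conditions with no added stimulus; test concentration not given here.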 Conditions: higher = more signal.
The next experiment relates to Lefty1. Kind of experiment: Lefty1 protein binding to printed compounds – biochemical, small-molecule microarray, 635/667 nm fluorescence, primary screen (AID 1139). To be noted: fluorescence 635/667, higher = more signal.
Experiment [8] deals with wheat germ agglutinin (Triticum aestivum), Alexa647-labelled. In words: Alexa647-WGA lectin binding to printed small molecules – biochemical, small-molecule microarray, 635/667 nm fluorescence, artefact control for SMM control-protein annotation, profiling panel (AID 1140).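 Note: score merges 667 nm feature emission with signal to noise over triplicate slides.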 Conditions: WGA-A647 binding, 635 nm fluorescence, higher = more signal.
In experiment [9] the target is Luciferin 4-monooxygenase (Photinus pyralis) (UniProt P08659). Kind of experiment: inhibition of purified Photinus pyralis luciferase – biochemical, luminescence, purified enzyme, 2006 set, primary screen (AID 1141).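 Note: cell-free assay with purified firefly luciferase at 100 ng per well in PBS; test concentration not given here.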 Conditions: purified firefly luciferase, SteadyGlo luminescence, 30 min; higher = more signal, called active from +8 up or from −8 down.
Experiment [10] has as its system Wnt5a (protein binding on small-molecule microarray). Kind of experiment: small molecules binding Wnt5a protein – biophysical, small-molecule microarray, 635/667 nm fluorescence, primary screen (AID 1142).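 Note: fluorescence read at 667 nm with signal to noise per printed feature.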 Conditions: 635 nm fluorescence, higher = more signal.
Experiment [11] is described as follows: ATP-based viability of Huh7 replicon cells – cell-based, CellTiter-Glo luminescence, basal, 48 h, cytotoxicity control for HCV replication inhibitor project, primary screen (AID 1143).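 Note: Huh7 hepatoma cells carrying a hepatitis C replication reporter with no stimulus; test concentration not given here.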 Conditions: higher = more signal, called active from +8 up or from −8 down.
The nature of experiment [12]: Pseudomonas biofilm growth suppression – PAO1 strain, BacTiter-Glo luminescence, LB-PBS, primary screen (AID 1144). Conditions: P. aeruginosa PAO1 biofilm, 12 h, higher = more signal.
The nature of experiment [13]: basal CRE-LacZ reporter activity in PC12 – cell-based, unstimulated, primary screen (AID 1145). To be noted: no forskolin, luminescence, 4.5 h, higher = more signal, called active from +8 up or from −8 down.
Experiment [14] is described as follows: forskolin-driven CRE-LacZ activity in PC12 – cell-based, CRE-LacZ reporter, forskolin-stimulated, primary screen (AID 1146).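 Note: PC12 cells with 6xCRE LacZ reporter stimulated by forskolin 10 µM; beta-galactosidase reporter signal reflecting CREB driven transcription.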 To be noted: luminescence, 4.5 h, higher = more signal, called active from +8 up or from −8 down.
In experiment [15] the target is Streptavidin (Streptomyces avidinii) (UniProt P22629). Kind of experiment: compounds binding control protein streptavidin – biophysical, small-molecule microarray, 635/667 nm fluorescence, artefact control for SMM compound annotation, primary screen (AID 1147).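 Note: signal reflects streptavidin binding to arrayed compounds as a control protein.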 Conditions: higher = more signal.
Experiment [16] in a line: probe aInhba binding on compound microarray – biochemical, small-molecule microarray, 635/667 nm fluorescence, primary screen (AID 1148).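 Note: score merges 667nm spot fluorescence with signal-to-noise for antibody binding to printed compounds.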 Conditions: higher = more signal.
Experiment [17] concerns the target Torsin-1A (Homo sapiens) (UniProt O14656). In words: TOR1A wild-type binding on microarray – cell lysate, small-molecule microarray, lysate, 635/667 nm, primary screen (AID 1149). To be noted: COS7 hTOR1A-WT lysate, 635 nm fluorescence, higher = more signal.
The target is the same in experiment [18]. Kind of experiment: torsin A mutant lysate binding on microarrays – cell lysate, small-molecule microarray, COS7 lysate, 635/667 nm fluorescence, primary screen (AID 1150).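 Note: score pools 667 nm emission and signal to noise measuring lysate protein binding.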 Conditions: COS7 hTOR1A mutant lysate, 635 nm fluorescence, higher = more signal.
Experiment [19] relates to Sonic hedgehog protein (Shh). Kind of experiment: Sonic hedgehog microarray binding compounds – biochemical, small-molecule microarray, 635/667 nm fluorescence, primary screen (AID 1151).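 Note: Shh protein binding to compounds spotted on small-molecule microarray slides; score combines spot fluorescence intensity with signal-to-noise across triplicate slides.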 Conditions: 635 nm fluorescence, higher = more signal.

Activity calls are given as the source filed them. Unless noted, the rule behind the calls is not given here.

Follistatin (Homo sapiens), sequence (P19883 whole entry, looked up): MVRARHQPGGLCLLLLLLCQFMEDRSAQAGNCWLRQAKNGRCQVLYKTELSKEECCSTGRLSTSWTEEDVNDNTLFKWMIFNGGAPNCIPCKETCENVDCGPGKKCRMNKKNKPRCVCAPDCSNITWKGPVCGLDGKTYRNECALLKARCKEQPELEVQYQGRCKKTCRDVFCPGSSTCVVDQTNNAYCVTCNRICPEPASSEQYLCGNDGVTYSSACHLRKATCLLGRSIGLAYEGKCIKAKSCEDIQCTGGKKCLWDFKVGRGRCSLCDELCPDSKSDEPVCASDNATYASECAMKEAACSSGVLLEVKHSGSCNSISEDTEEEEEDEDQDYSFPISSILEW
Streptavidin (Streptomyces avidinii), sequence (P22629 whole entry, looked up): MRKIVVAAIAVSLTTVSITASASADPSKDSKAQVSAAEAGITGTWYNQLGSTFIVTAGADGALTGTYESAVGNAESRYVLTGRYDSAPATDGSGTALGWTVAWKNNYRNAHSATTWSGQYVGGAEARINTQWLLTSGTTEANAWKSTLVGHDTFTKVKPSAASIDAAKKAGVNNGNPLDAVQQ
Fibroblast growth factor 2 (Homo sapiens), sequence (P09038 whole entry, looked up): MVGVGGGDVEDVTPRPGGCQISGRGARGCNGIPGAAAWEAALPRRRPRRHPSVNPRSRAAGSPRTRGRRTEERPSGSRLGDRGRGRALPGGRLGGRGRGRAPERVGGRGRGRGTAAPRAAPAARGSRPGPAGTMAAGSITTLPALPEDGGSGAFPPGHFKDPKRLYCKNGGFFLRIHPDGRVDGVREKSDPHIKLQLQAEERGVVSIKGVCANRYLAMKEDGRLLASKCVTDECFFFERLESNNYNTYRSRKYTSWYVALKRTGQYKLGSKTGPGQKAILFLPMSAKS
Luciferin 4-monooxygenase (Photinus pyralis), sequence (P08659 whole entry, looked up): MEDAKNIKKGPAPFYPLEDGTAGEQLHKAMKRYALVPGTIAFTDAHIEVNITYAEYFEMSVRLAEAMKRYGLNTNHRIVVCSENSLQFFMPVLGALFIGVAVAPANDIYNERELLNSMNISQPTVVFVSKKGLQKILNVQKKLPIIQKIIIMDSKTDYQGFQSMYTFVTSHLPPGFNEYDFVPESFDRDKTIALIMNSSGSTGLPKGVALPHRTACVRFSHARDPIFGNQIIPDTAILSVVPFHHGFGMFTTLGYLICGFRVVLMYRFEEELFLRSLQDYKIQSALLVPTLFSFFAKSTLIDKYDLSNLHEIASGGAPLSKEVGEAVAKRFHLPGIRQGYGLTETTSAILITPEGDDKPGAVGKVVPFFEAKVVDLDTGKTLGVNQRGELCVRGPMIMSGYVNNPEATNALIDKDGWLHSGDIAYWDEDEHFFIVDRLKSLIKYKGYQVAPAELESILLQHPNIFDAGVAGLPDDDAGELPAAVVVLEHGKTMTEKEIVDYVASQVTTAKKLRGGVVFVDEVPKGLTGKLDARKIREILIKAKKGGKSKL
Focal adhesion kinase 1 (Homo sapiens), sequence (Q05397 whole entry, looked up): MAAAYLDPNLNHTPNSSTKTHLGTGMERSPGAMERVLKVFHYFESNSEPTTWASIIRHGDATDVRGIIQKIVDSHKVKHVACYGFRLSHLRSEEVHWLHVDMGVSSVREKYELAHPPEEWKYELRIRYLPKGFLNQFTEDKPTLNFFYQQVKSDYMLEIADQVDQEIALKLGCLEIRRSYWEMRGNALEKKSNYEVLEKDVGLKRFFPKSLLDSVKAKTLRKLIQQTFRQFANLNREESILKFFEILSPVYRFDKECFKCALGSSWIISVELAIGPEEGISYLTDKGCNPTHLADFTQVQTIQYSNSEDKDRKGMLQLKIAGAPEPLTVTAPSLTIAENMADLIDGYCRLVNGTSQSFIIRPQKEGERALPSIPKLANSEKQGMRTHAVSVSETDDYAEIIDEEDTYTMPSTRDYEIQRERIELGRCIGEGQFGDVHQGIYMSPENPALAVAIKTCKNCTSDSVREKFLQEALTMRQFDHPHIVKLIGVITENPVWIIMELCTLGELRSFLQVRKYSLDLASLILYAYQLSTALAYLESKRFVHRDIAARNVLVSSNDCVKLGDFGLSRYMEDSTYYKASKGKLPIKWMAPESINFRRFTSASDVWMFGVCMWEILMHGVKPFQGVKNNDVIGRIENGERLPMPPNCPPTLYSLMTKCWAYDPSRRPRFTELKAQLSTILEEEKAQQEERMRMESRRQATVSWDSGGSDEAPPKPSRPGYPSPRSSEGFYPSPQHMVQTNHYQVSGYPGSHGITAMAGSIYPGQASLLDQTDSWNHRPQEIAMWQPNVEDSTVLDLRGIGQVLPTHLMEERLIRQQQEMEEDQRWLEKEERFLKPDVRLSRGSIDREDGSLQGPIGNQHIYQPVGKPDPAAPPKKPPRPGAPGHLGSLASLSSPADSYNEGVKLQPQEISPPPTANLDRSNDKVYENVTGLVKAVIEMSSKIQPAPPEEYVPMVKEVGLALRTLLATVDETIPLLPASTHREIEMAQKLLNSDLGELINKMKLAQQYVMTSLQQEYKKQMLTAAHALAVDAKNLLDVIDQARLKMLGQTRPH
Torsin-1A (Homo sapiens), sequence (O14656 whole entry, looked up): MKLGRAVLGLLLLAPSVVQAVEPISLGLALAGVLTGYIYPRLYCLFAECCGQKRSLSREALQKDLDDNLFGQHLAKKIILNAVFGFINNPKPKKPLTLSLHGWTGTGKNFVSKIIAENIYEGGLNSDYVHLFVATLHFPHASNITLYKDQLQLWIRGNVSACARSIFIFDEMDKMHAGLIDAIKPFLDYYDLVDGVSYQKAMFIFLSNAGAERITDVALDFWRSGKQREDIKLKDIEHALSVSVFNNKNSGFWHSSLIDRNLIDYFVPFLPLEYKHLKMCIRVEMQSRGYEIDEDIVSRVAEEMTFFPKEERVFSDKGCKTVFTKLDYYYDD

`NC(=O)NCC#Cc1ccc2c(c1)[C@]1(C(=O)N2)[C@H](C(=O)Nc2nc3ccccc3s2)[C@H]2C(=O)O[C@H](c3ccccc3)[C@H](c3ccccc3)N2[C@@H]1c1ccc(O)cc1`: the composite z-score was -0.198 in [1]; 0.52 in [2]; 0.286 in experiment [3]; 0.629 in experiment [4]; 1.28 in experiment [5]; 0.651 in experiment [6]. Moreover, the composite z-score in the experiment with Lefty1 is 0.383; in experiment [8], 0.696; in [10], 0.236; in experiment [15], 2.27; in experiment [16] it was 0.806; with Torsin-1A (Homo sapiens) [17], 0.171. Moreover, the composite z-score is -0.216 with Torsin-1A (Homo sapiens) [18] and 0.922 in experiment [19]. For the same molecule, the z-score in [7] is -2.41; in [9], -1.76 (inactive); in experiment [11] it was 0.0524 (inactive); in experiment [12], 0.688 (inactive); in [13], -1.15 (inactive); in experiment [14], -1.58 (inactive).
On to `COc1ccc([Si](C)(C)[C@H]2[C@H](CCn3cc([C@H](O)c4ccccc4)nn3)O[C@@]3(C(=O)N(Cc4cccc(N5C(=O)c6cccc7cccc5c67)c4)c4ccccc43)[C@@H]2C)cc1`, for which the composite z-score in [1] is -0.953; in [2] it was -0.859; in experiment [3], -0.435; in experiment [4] it was -0.678; in experiment [5] it was -1.64; in experiment [6], -1.03. Further, the composite z-score is -1.36 in the experiment with Lefty1; -0.76 in [8]; -0.302 in experiment [10]; -0.713 in experiment [15]; -0.176 in experiment [16]; -0.601 with Torsin-1A (Homo sapiens) [17]. Further, the composite z-score with Torsin-1A (Homo sapiens) [18] was -0.437; in [19] it was -0.0819. The z-score in experiment [7] is 0.647; in [9], 0.119 (inactive); in experiment [11], -3.31 (inactive); in experiment [12], 0.789 (inactive); in [13], -0.142 (inactive); in experiment [14], 1.01 (inactive).
With `CC[C@H]1C2=C3C(CC[C@H]4C(OCc5ccc(F)cc5C(F)(F)F)OC[C@](C)([C@@H]34)N(C(=O)OC(C)(C)C)C2)C2COC(=O)OCC21` (stereo not given in full), the composite z-score in experiment [1] is 0.0812; in experiment [2], 1.17; in [3], 1.55; in experiment [4], 0.979; in experiment [5] it was 0.432; in experiment [6], -1.39. In addition, the composite z-score was -0.233 in the experiment on Lefty1; 0.688 in [8]; 0.0641 in [10]; 1.44 in [15]; 0.0003 in experiment [16]; 0.246 with Torsin-1A (Homo sapiens) [17]. Also, the composite z-score worked out at 0.666 with Torsin-1A (Homo sapiens) [18] and 0.0392 in [19]. Also, the z-score was 1.86 in experiment [7]; -0.198 (inactive) in experiment [9]; -2.57 (inactive) in experiment [11]; 0.265 (inactive) in experiment [12]; 0.576 (inactive) in experiment [13]; 0.204 (inactive) in [14].
`C=CCOC(=O)[C@H]1[C@@H]2C(=O)O[C@@H](c3ccccc3)[C@@H](c3ccccc3)N2[C@@H](c2ccc(OCCOC(=O)[C@H]3C[C@H]4C(=O)N[C@@H](CCCC[N+](C)(C)C)C(=O)N4[C@H]3c3cccc(OCCO)c3)cc2)[C@]12C(=O)Nc1ccc(I)cc12`: the composite z-score was found to be 1.21 in experiment [1]; 0.915 in [2]; 0.293 in experiment [3]; 0.82 in experiment [4]; 1.34 in experiment [5]; 1.7 in experiment [6]. In addition, the composite z-score with Lefty1 is 0.761; in experiment [8], 0.19; in experiment [10], 0.419; in experiment [15], -0.0117; in [16], -0.13; in the experiment with Torsin-1A (Homo sapiens) [17], 0.485. The composite z-score came to 0.29 with Torsin-1A (Homo sapiens) [18] and 1.03 in [19]. For the same molecule, the z-score is -1.45 in [7]; -0.678 (inactive) in [9]; -0.587 (inactive) in experiment [11]; -1.08 (inactive) in experiment [12]; 0.415 (inactive) in experiment [13]; -0.0044 (inactive) in experiment [14].
As for `COc1c(C)cc(-c2cc3c(c(Cc4ccccc4)n2)[Si](C(C)C)(C(C)C)OC3)cc1C`, the composite z-score in [1] is 0.0134; in experiment [2], -0.006; in experiment [3], 0.212; in experiment [4], 0.0295; in experiment [5], 0.308; in experiment [6], 0.0273. The composite z-score in the experiment with Lefty1 is 0.708; in experiment [8], -0.063; in [10], 0.0025; in experiment [15], 0.169; in experiment [16] it was -0.128; with Torsin-1A (Homo sapiens) [17], -0.0914. In addition, the values for the composite z-score (with Torsin-1A (Homo sapiens) [18]; in experiment [19]) were -0.105 and 0.513, respectively. The z-score in experiment [7] was 0.0666; in experiment [9] it was 0.674 (inactive); in experiment [11], 0.428 (inactive); in experiment [12], 0.602 (inactive); in experiment [13], -0.0848 (inactive); in [14], -0.47 (inactive).
